Compound activity: PubChem BioAssay, National Center for Advancing Translational Sciences (NCATS)
Shown are actives, neighbours in structure and some others; about 6.6% of the full set was active somewhere.
RGS4 inhibitor: human RGS4 inhibition. AID 504845. Transcreener GDP fluorescence polarization, RGS4-accelerated GTP hydrolysis. 390,000 tested, 0.039% active. Potency, µM (titrated, usually from 114 µM), for inactives: top-dose activity change, negative = inhibition, most hits filed as inhibitors; further: on the % scale 0 is the no-effect control and ±100 the full control effect; nearly all actives have a fitted effect of over 75% in size
Target sequence (P49798 whole entry, looked up): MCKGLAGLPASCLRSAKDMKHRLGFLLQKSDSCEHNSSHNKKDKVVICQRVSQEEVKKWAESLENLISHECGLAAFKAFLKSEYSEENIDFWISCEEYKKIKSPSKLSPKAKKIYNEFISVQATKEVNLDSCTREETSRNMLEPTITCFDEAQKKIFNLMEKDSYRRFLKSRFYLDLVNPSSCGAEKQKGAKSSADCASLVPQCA
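MLSMR compounds (23 nl, pin-transferred) preincubated 10 min at room temperature with a 500nM (2x) first reagent, then RGS4 at 900nM (2x) plus Transcreener GDP mix added; fluorescence polarization (620/688 nm) read before and after 90 min at 30 °C.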
KB-3-1 cytotox: KB-3-1 parental cell cytotoxicity; AID 1347075; KB-3-1 viability, CellTiter-Glo ATP luminescence, 72 h; Potency, µM (series often up to 46.1 µM), actives largely listed as cytotoxic; 400,000 tested, 1.4% active; further: on the % scale 0 is the no-effect control and ±100 the full control effect; nearly all actives have a fitted effect of over 60% in size
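Parental KB-3-1 adenocarcinoma cells in phenol-red-free DMEM with 10% FBS were pin-treated with compounds at several concentrations, incubated 72 h at 37 °C, and viability read by CellTiter-Glo luminescence; concentration-effect curves were fitted after normalization.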
TSG101-PTAP inh: blocks PTAP/TSG101 interaction to inhibit HIV-1 budding. Q99816. Fluorescence polarization, FITC-PTAP peptide / Tsg101 binding. Potency, µM (series often up to 115 µM), without a hit: top-dose activity change, negative = inhibition, usual class: inhibitors. 340,000 tested, under 10 active. AID 493005; active means well fitted inhibition curve with a large enough effect in the main read-out, with a control signal flat, not every such curve was filed as active; inconclusive means small, poorly fitted or top-dose-only effect, or effect the other way, or a change in a side signal; inactive means no such curve, though single readings can be large or run the other way; further: % of control where 0% means no effect
Target sequence (Q99816 whole entry, looked up): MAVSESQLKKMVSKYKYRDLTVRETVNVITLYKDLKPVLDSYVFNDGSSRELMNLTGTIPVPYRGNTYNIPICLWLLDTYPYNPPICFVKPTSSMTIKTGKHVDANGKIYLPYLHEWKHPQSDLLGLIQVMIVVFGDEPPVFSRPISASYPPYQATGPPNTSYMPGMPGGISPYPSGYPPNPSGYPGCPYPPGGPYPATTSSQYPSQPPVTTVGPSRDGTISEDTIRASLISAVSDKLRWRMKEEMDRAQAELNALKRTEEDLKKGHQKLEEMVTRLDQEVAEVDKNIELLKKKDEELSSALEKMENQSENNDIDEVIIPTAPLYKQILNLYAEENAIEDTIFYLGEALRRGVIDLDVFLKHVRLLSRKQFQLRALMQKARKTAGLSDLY
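Compounds were pin-transferred onto Tsg101 binding domain (10 uM final) in HEPES pH 7.5 buffer, then FITC-PTAP peptide was added at 50 nM final. After 20 min at RT, polarization reported peptide displacement across a qHTS concentration series.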
MCF10A rerep: induces DNA re-replication in MCF 10a normal breast cells. MCF 10A DNA re-replication, Hoechst nuclear intensity, 48 h. Potency, µM (doses to about 46.1 µM), for inactives: at the top dose activity, positive = re-replication, usual class: activators. 350,000 tested, 2.9% active; further: % of control where 0% means no effect; nearly all actives have a fitted effect of over 50% in size
KB-V1 MDR tox: KB-V1 MDR subline cytotoxicity; KB-V1 MDR cells viability, CellTiter-Glo, 72 h; Potency, µM (doses to about 46.1 µM), usual class: cytotoxic; 400,000 tested, 3.4% active; further: on the % scale 0 is the no-effect control and ±100 the full control effect; nearly all actives have a fitted effect of over 60% in size
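Readout: CellTiter-Glo luminescence, 10 min after addition. Cells: KB-V1 MDR subline, 72 h at 37 degrees C with compound. Analysis: corrected, normalized data fitted to concentration-effect curves.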
SW480 rereplic: DNA re-replication induction in SW480 cells | 340,000 tested, 1.8% active | AID 624297 | SW480 DNA re-replication, Hoechst DNA content imaging, 48 h | Potency, µM (doses to about 46.1 µM), inactives show top-dose re-replication activation, most hits filed as activators; further: % of control where 0% means no effect; nearly all actives have a fitted effect of over 55% in size
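Image-based read-out: total Hoechst fluorescence of nuclei (405 nm excitation, 500-530 nm emission), with hits raising the fraction of high-intensity nuclei. SW480 colon cells incubated 48 hr with compounds at 37 C.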
An asterisk follows results filed as active; ! = not confirmed by another sample; [ ] = remark or other dose. Unless noted, the call rests on the fitted dose curve; in most records, active means well fitted curve in the direction sought with a large enough effect; inconclusive means small, poorly fitted or top-dose-only effect, or another doubt; inactive means no such curve, though single readings can be large; an effect the other way counts as inactive or inconclusive. Potency means the concentration at half of the fitted maximal effect.

What do the screens show for `CCOc1ccc(CNC(=O)CCn2c(=O)oc3ccccc32)cc1`?
RGS4 inhibitor: 32%; KB-3-1 cytotox: inactive; TSG101-PTAP inh: -14%; MCF10A rerep: 7%; KB-V1 MDR tox: 23µM*; SW480 rereplic: 4%

What do the screens show for `Cc1[nH]c(=O)c(C(=O)/C=C/c2ccccc2F)c2c1CCCC2`?
RGS4 inhibitor: -47%; KB-3-1 cytotox: 6.5µM*; TSG101-PTAP inh: -2%; MCF10A rerep: 3.3µM*; KB-V1 MDR tox: 6.5µM*; SW480 rereplic: 4.1µM*

How did Cc1ccc2nc(CO)[nH]c2c1 do in these assays?
KB-3-1 cytotox: inconclusive; KB-V1 MDR tox: inactive

What do the screens show for `Nc1c(C(=O)Nc2ccccc2Cl)nnn1Cc1cccc(Cl)c1`?
RGS4 inhibitor: 16%; KB-3-1 cytotox: inactive; KB-V1 MDR tox: inactive

How did OCCCNc1c2ccccc2nc2ccccc12 do in these assays?
RGS4 inhibitor: -17%; KB-3-1 cytotox: 8.2µM*; TSG101-PTAP inh: 0%; MCF10A rerep: -5%; KB-V1 MDR tox: inconclusive; SW480 rereplic: inconclusive

Results for CC1(C)Cc2nc3oc4c(N(CCO)Cc5ccccc5)ncnc4c3cc2CO1 ?
RGS4 inhibitor: 8%; KB-3-1 cytotox: inactive; TSG101-PTAP inh: -12%; MCF10A rerep: 19%; KB-V1 MDR tox: 15µM*; SW480 rereplic: -8%

How did CC(=O)c1cccc(NC(=O)CCc2c(C)nc3c(-c4ccc(F)cc4)c(C)nn3c2C)c1 do in these assays?
RGS4 inhibitor: 4%; KB-3-1 cytotox: inactive; KB-V1 MDR tox: inactive

Results for COc1ccc(C)cc1Nc1cc(C)nc(C)n1 ?
RGS4 inhibitor: 2%; KB-3-1 cytotox: inactive; KB-V1 MDR tox: inactive

What do the screens show for `Cc1[nH][nH]c(=O)c1C(c1c(C)[nH][nH]c1=O)c1cn(Cc2ccc(Cl)c(Cl)c2)c2ccccc12`?
RGS4 inhibitor: inconclusive; KB-3-1 cytotox: 23µM*; TSG101-PTAP inh: -10%; MCF10A rerep: inconclusive; KB-V1 MDR tox: 13µM*; SW480 rereplic: 9.2µM*

What do the screens show for `COc1ccc(NC(=O)Cc2csc(COc3cccc(C)c3)n2)cc1OC`?
RGS4 inhibitor: 22%; KB-3-1 cytotox: inconclusive; KB-V1 MDR tox: inconclusive

What do the screens show for `Cn1c(CSCc2ccccc2Cl)nnc1SCC(=O)Nc1nccs1`?
RGS4 inhibitor: inconclusive; KB-3-1 cytotox: inactive; TSG101-PTAP inh: -1%; MCF10A rerep: 12%; KB-V1 MDR tox: 21µM*; SW480 rereplic: -11%

How did CCCCCCN1C[C@H](n2cc(COC(=O)c3ccccc3)nn2)[C@@H](O)C[C@@H]1c1ccc(Cl)cc1 do in these assays?
KB-3-1 cytotox: inconclusive; KB-V1 MDR tox: 21µM*

Results for Cc1c(CCC(=O)NCCc2ccccc2F)c(=O)oc2cc(O)ccc12 ?
RGS4 inhibitor: 12%; KB-3-1 cytotox: inactive; KB-V1 MDR tox: inactive

Results for COc1ccc(OC)c(Nc2nc(-c3ccncc3)nc3ccccc23)c1 ?
RGS4 inhibitor: 1%[56.9 µM]; KB-3-1 cytotox: inactive; TSG101-PTAP inh: -3%; MCF10A rerep: inconclusive; KB-V1 MDR tox: inconclusive; SW480 rereplic: inconclusive

Results for COc1ccccc1N1C(C)=CC(=C(C#N)c2nc3ccccc3s2)C=C1C ?
RGS4 inhibitor: 12%; KB-3-1 cytotox: inconclusive; TSG101-PTAP inh: inconclusive; MCF10A rerep: inconclusive; KB-V1 MDR tox: inactive; SW480 rereplic: 18µM*

Results for CCCCCc1c(C)nc(N2CCc3ccccc3C2)[nH]c1=O ?
RGS4 inhibitor: -23%; KB-3-1 cytotox: inactive; TSG101-PTAP inh: -1%; MCF10A rerep: 5%; KB-V1 MDR tox: inactive; SW480 rereplic: -7%

Results for CCOC(=O)Cn1nc(NC(=O)c2cc(OC)cc(OC)c2)cc1C ?
RGS4 inhibitor: 13%; KB-3-1 cytotox: inactive; TSG101-PTAP inh: -4%; MCF10A rerep: 21µM*; KB-V1 MDR tox: inactive; SW480 rereplic: -2%

What do the screens show for `CCn1c(SCC(N)=O)nnc1-c1cc2c(C)nn(-c3ccccc3)c2s1`?
RGS4 inhibitor: -11%; KB-3-1 cytotox: inactive; TSG101-PTAP inh: -2%; MCF10A rerep: 3%; KB-V1 MDR tox: 13µM*; SW480 rereplic: -7%

How did N=c1n(CC(=O)c2ccc(Br)cc2)c2ccccc2n1Cc1ccccc1 do in these assays?
RGS4 inhibitor: -38%; KB-3-1 cytotox: inconclusive; TSG101-PTAP inh: 1%; MCF10A rerep: 12%; KB-V1 MDR tox: inconclusive; SW480 rereplic: -3%

Results for CN(C)c1ccc(CN(Cc2ccco2)C(=O)c2ccc(F)cc2)cc1 ?
RGS4 inhibitor: -25%

Results for CC(=O)c1cccc(N2C(=O)CN(S(C)(=O)=O)CC2(C)C(=O)NC2CCCC2)c1 (stereo unspecified) ?
RGS4 inhibitor: -11%; KB-3-1 cytotox: inactive; KB-V1 MDR tox: inconclusive

Results for COc1cc(C(=O)NCCCNc2ccc([N+](=O)[O-])cc2)cc(OC)c1OC ?
RGS4 inhibitor: -2%; KB-3-1 cytotox: inactive; TSG101-PTAP inh: -2%; MCF10A rerep: 1%; KB-V1 MDR tox: 21µM*; SW480 rereplic: 3%

What do the screens show for `CC1CCN(C(=O)Cn2cc(SCc3ccccc3)c3ccccc32)CC1`?
RGS4 inhibitor: -19%

What do the screens show for `Cc1cc(Nc2ccccc2Cl)nc(-c2ccccc2O)n1`?
RGS4 inhibitor: -24%; KB-3-1 cytotox: inactive; TSG101-PTAP inh: -2%; MCF10A rerep: inconclusive; KB-V1 MDR tox: inactive; SW480 rereplic: inconclusive

How did c1ccc(-c2nc(N3CCOCC3)c3ccccc3n2)nc1 do in these assays?
RGS4 inhibitor: -10%; KB-3-1 cytotox: inactive; TSG101-PTAP inh: -5%; MCF10A rerep: inconclusive; KB-V1 MDR tox: inconclusive; SW480 rereplic: inconclusive

What do the screens show for `Oc1oc(-c2ccccc2)nc1C=Nc1ccccc1`?
RGS4 inhibitor: -7%; KB-3-1 cytotox: inactive; TSG101-PTAP inh: -10%; MCF10A rerep: -5%; KB-V1 MDR tox: inactive; SW480 rereplic: 0%

What do the screens show for `COc1ccccc1-c1cn[nH]c1-c1ccc(OCc2ccc(F)cc2)cc1O`?
RGS4 inhibitor: 7%[56.9 µM]; KB-3-1 cytotox: inactive; TSG101-PTAP inh: -1%; MCF10A rerep: inconclusive; KB-V1 MDR tox: inactive; SW480 rereplic: 13%
